Assay results: PubChem BioAssay (NCATS)
Where “and” joins values, the source holds several entries; their conditions need not be identical. Equal entries are not always repeated. Records with an inconclusive call do not appear. Calls of active or inactive are those of the source. Unless noted, calls follow the shape of the dose curve; as a rule, active = well fitted curve in the direction sought with a large enough effect; inconclusive = small, poorly fitted or top-dose-only effect, or another doubt; inactive = no such curve, though single readings can be large; an effect the other way counts as inactive or inconclusive.

Experiments:
[1] = Cell Viability - LYMP1-002 - Assay at 16 hr (AID 948);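 also: 0% = DMSO alone and full effect = 92 µM tetraoctylammonium bromide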
Procedure, shortened: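 Acute cytotoxicity is scored as a concentration-dependent fall in intracellular ATP in a human lymphoblastoid line (LYMP1-002) after 16 hr compound exposure at 37 C, measured by luciferase luminescence.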

[2] = Cell Viability - LYMP2-003 (AID 965);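 also: cells exposed to compounds for 24 h before reading; 0% = DMSO only and full effect = 92 µM tetraoctylammonium bromide; nearly all actives have a fitted effect of over 50% in size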
Procedure, shortened: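 Acute cytotoxicity is scored as a concentration-dependent drop in intracellular ATP, measured by luciferase luminescence in human lymphoblastoid cells treated for 24 hours at 37 C. AC50 values derive from Hill-equation modelling.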

[3] = Cell Viability - LYMP2-005 (AID 967);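 also: series mostly up to about 92 µM; plate controls were DMSO only for no effect and 92 µM tetraoctylammonium bromide control for full effect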
Procedure, shortened: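 qHTS viability screen in LYMP2-005 cells: 24 h at 37 C with compound, ATP luminescence via CellTiter-Glo, AC50 from Hill curves.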

[4] = Cell Viability - LYMP2-008 (AID 980); also: % is scaled to controls: 0 for no effect and ±100 for the full control effect; nearly all actives have a fitted effect of over 60% in size
Procedure, shortened: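 Measured: ATP-dependent luminescence, proportional to viable cell number, in human lymphoblastoid cells treated 24 hr with compound in complete culture medium. Values are AC50s from Hill-equation modelling of qHTS titrations.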

[5] = Cell Viability - LYMP1-002 - Assay at 24 hr (AID 993); also: % is scaled to controls: 0 for no effect and ±100 for the full control effect
Procedure, shortened: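 Viability was judged from intracellular ATP using a luciferase read-out, following a 24-hour compound incubation at 37 C of lymphoblastoid cells seeded at 2500 per well. Concentration-response data were fitted to the Hill equation for AC50.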

[6] = target: Estrogen receptor (Homo sapiens) (UniProt P03372); experiment: qHTS assay for small molecule antagonists of estrogen receptor alpha signaling (AID 588513; active = well fitted curve in the direction sought with a large enough effect in the signal ratio, with a control signal flat, not every such curve was filed as active; the % refers to the signal ratio; also: % is scaled to controls: 0 for no effect and ±100 for the full control effect)
Procedure, shortened: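 Cells were plated at 5000/well and incubated 4 h at 37 C. Compounds were added as 1:2 dilution series, duplicates. 17-beta-estradiol (0.5nM final) was added for 18 h before CCF4 detection.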

[7] = target: Bile acid receptor (Homo sapiens) (UniProt Q96RI1); experiment: qHTS assay for small molecule antagonists of farnesoid X receptor signaling (AID 588526; calls by dose curve; also: % is scaled to controls: 0 for no effect and ±100 for the full control effect)
Procedure, shortened: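 Concentration-response titrations were fitted to the Hill equation for half-maximal inhibition and maximal response, with data normalised to 50 uM chenodeoxycholic acid and DMSO control wells. Cells: FXR-UAS-bla HEK293T, dialyzed FBS.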

[8] = target: Glucocorticoid receptor (Homo sapiens) (UniProt P04150); experiment: qHTS assay for small molecule agonists of glucocorticoid receptor signaling (AID 588532; active = well fitted curve in the direction sought with a large enough effect in the signal ratio, with a control signal flat; the % refers to the signal ratio;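 also: 100% = dexamethasone at 0.1 µM and 0% = DMSO only wells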); details: HeLa MMTV-bla, beta-lactamase ratio, agonist, 18 h; stronger effect = higher value; percent of dexamethasone control, DMSO zero
Procedure, shortened: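 MMTV-bla HeLa, beta-lactamase reporter; medium with 1% charcoal/dextran-stripped FBS; cpds up to 92 uM, 18 h, 37 C; CCF4 readout 460/530 nm; Hill fit → EC50, efficacy vs 0.1 uM dexamethasone = 100%.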

[9] = target: Glucocorticoid receptor (Homo sapiens) (UniProt P04150); experiment: qHTS assay for small molecule antagonists of glucocorticoid receptor signaling (AID 588533; active = well fitted inhibition curve with a large enough effect in the signal ratio, with a control signal flat, not every such curve was filed as active; the % refers to the signal ratio;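 also: cells stimulated with 2 nM dexamethasone as agonist; % is scaled to controls: 0 for no effect and ±100 for the full control effect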)
Procedure, shortened: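 Antagonist-mode qHTS: compound titrations added to GRE-bla HeLa cells, then dexamethasone 2 nM final; 18 h, 37 C. CCF4 FRET fluorescence normalized to dexamethasone and DMSO; IC50 from Hill fit.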

[10] = target: Peroxisome proliferator-activated receptor delta (Homo sapiens) (UniProt Q03181); experiment: qHTS assay for small molecule agonists of peroxisome proliferator-activated receptor delta signaling (AID 588534; calls by dose curve;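 also: 0% = DMSO basal wells and 100% = positive control agonist at 10 µM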)
Procedure, shortened: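 EC50 and efficacy values derive from Hill fits of a concentration series in a beta-lactamase reporter cell assay. Exposure is 18 hrs at 37 C, with CCF4 fluorescence as the readout.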

[11] = qHTS assay for small molecule antagonists of peroxisome proliferator-activated receptor delta signaling (AID 588535; active = well fitted inhibition curve with a large enough effect in the signal ratio, with a control signal flat, not every such curve was filed as active; the % refers to the signal ratio;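 as to max response: cells co-treated with a PPAR-delta agonist as stimulator during compound exposure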); details: HEK293T PPARd-UAS-bla, beta-lactamase FRET ratio, 18 h; 460 nm channel
Procedure, shortened: (§1)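 Compounds tested in titration on PPAR-delta-UAS-bla HEK293T cells grown in charcoal/dextran-stripped serum (2%); beta-lactamase activity read via CCF4 emission at 460 and 530 nm.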

[12] = target: Peroxisome proliferator-activated receptor delta (Homo sapiens) (UniProt Q03181); experiment: as above
Procedure, shortened: as §1

[13] = target: Peroxisome proliferator-activated receptor gamma (Homo sapiens) (UniProt P37231); experiment: qHTS assay for small molecule antagonists of peroxisome proliferator-activated receptor gamma signaling (AID 588537; active = well fitted inhibition curve with a large enough effect in the signal ratio, with a control signal flat, not every such curve was filed as active; the % refers to the signal ratio;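 also: reporter cells co-stimulated with 50 nM rosiglitazone agonist during compound treatment; % of control where 0% means no effect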)
Procedure, shortened: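 HEK293 cells, PPAR-gamma-UAS-bla, 3000/well. Pre-incubation 6-6.5 h, 37 C. Compound titration with rosiglitazone 50 nM final, 16 h. CCF4 dye, 2 h RT, dual-emission fluorescence.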

[14] = qHTS assay for small molecule activators of the nuclear factor-kappa B (NF-kB) signaling pathway (AID 651749; active = well fitted activation curve with a large enough effect in the signal ratio; the % refers to the signal ratio; also: series mostly up to about 77 µM; % of control where 0% means no effect); details: NF-kB-bla ME-180 cells, beta-lactamase FRET ratio, 16 h; stronger effect = higher value
Procedure, shortened: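 Beta-lactamase reporter expression, controlled by NF-kB response elements in ME-180 cells, was quantified fluorometrically via FRET disruption; cells at 2,000/well had been incubated with 23 nL test compound for 16 hr.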

[15] = qHTS assay for small molecule disruptors of the mitochondrial membrane potential - 1 hr assay (AID 651754; calls by dose curve; also: nearly all actives have a fitted effect of over 35% in size; also: potency is read from the fitted curve at half-maximal effect)
Procedure, shortened: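 In this qHTS format, a 1 hr compound treatment of HepG2 cells precedes Mito-MPS staining, and membrane potential is judged from aggregate (red) against monomer (green) fluorescence intensity.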

[16] = target: Thyroid hormone receptor beta (Homo sapiens) (UniProt P10828); experiment: qHTS assay for small molecule antagonists of thyroid hormone receptor beta signaling (AID 588547; active = well fitted inhibition curve with a large enough effect in the signal ratio, with a control signal flat, not every such curve was filed as active; the % refers to the signal ratio); details: TR-UAS-bla HEK293, beta-lactamase ratio, antagonist mode, 18 h
Procedure, shortened: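 TR-UAS-bla GripTite HEK293 cells in 2% charcoal/dextran FBS medium were preincubated 4 h at 37 C, given compound (0.59 nM to 92 uM) plus 0.4 nM T3 (final) for 18 h, then CCF4 for 2 h at RT; Hill fit gave IC50.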

[17] = qHTS assay for small molecule activators of the p53 signaling pathway (AID 651743; active = well fitted activation curve with a large enough effect in the signal ratio, not every such curve was filed as active; the % refers to the signal ratio; also: series mostly up to about 92 µM; % of control where 0% means no effect); details: HCT-116 p53RE-bla, beta-lactamase FRET ratio, 16 h; activation: stronger effect = higher value
Procedure, shortened: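 Here HCT-116 cells with an integrated p53-responsive beta-lactamase gene were incubated with compounds (16 hours, 37 C) after a 5-hour plating period; beta-lactamase activity was detected as fluorescence intensity via B/G FRET substrate.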

[18] = qHTS assay for small molecule disruptors of the mitochondrial membrane potential - 5 hr assay (AID 651755; calls by dose curve; also: nearly all actives have a fitted effect of over 40% in size; also: potency is read from the fitted curve at half-maximal effect)
Procedure, shortened: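 Seed HepG2 overnight, add compound, incubate 5 hr at 37C and 5% CO2, stain 30 min with Mito-MPS, then measure monomer (490/535 nm) and aggregate (540/590 nm) fluorescence.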

[19] = MultiTox-Fluor Cytotoxicity Assay - LYMP1-001 - Live Cells (AID 947);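 also: 0% = DMSO only and full inhibition = tetraoctylammonium bromide control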
[20] = qHTS assay for small molecule agonists of the antioxidant response element (ARE) signaling pathway (AID 651741; active = well fitted activation curve with a large enough effect in the signal ratio; the % refers to the signal ratio; also: potency is read from the fitted curve at half-maximal effect; as to activation: % of control where 0% means no effect)
Procedure, shortened: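 Beta-lactamase reporter expression driven by the antioxidant response element in HepG2 cells was detected by fluorescence with LiveBLAzer B/G FRET substrate (2 h, room temperature) following 16 h compound treatment at 37 C.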

Sequence of Thyroid hormone receptor beta (Homo sapiens) (P10828 whole entry, looked up): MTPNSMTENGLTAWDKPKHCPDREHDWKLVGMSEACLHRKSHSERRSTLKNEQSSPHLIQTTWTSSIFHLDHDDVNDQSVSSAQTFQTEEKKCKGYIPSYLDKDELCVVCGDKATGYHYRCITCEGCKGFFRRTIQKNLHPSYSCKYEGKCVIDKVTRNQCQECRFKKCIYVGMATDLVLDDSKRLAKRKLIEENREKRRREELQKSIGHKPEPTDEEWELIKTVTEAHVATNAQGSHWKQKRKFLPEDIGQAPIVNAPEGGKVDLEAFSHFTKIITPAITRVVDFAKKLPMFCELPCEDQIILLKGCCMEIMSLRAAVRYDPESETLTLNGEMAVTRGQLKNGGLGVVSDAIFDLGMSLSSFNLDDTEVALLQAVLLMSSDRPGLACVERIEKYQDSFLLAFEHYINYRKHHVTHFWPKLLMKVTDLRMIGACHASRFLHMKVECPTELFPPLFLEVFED
Sequence of Peroxisome proliferator-activated receptor gamma (Homo sapiens) (P37231 whole entry, looked up): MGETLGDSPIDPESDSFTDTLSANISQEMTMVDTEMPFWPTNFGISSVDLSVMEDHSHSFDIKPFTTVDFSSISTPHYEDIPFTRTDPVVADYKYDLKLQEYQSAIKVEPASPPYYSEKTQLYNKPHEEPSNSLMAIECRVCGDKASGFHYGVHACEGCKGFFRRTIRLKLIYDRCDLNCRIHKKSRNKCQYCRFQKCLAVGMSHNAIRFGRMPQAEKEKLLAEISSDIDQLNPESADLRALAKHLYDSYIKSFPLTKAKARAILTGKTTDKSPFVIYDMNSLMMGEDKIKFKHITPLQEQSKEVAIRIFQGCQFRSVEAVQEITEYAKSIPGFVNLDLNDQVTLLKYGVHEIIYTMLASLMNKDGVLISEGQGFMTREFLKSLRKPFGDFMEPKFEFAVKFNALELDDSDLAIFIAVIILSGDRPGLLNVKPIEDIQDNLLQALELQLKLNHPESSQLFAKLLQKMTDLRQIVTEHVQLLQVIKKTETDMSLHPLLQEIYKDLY
Sequence of Estrogen receptor (Homo sapiens) (P03372 whole entry, looked up): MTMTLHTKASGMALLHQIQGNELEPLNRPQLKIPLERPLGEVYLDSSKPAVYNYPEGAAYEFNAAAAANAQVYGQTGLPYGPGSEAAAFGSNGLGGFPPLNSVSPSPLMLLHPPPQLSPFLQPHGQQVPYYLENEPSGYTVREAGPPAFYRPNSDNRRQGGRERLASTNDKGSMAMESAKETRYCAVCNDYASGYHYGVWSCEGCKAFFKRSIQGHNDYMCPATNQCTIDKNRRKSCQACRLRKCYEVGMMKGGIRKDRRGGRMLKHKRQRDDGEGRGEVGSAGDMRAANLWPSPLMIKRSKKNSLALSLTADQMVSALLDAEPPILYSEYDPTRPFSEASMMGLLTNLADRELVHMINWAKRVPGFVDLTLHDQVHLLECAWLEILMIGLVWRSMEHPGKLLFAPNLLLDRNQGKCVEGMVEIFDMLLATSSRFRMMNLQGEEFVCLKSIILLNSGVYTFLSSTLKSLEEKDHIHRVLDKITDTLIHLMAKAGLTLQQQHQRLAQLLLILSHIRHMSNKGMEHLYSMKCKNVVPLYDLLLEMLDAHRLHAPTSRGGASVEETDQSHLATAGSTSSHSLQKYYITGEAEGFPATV
Sequence of Glucocorticoid receptor (Homo sapiens) (P04150 whole entry, looked up): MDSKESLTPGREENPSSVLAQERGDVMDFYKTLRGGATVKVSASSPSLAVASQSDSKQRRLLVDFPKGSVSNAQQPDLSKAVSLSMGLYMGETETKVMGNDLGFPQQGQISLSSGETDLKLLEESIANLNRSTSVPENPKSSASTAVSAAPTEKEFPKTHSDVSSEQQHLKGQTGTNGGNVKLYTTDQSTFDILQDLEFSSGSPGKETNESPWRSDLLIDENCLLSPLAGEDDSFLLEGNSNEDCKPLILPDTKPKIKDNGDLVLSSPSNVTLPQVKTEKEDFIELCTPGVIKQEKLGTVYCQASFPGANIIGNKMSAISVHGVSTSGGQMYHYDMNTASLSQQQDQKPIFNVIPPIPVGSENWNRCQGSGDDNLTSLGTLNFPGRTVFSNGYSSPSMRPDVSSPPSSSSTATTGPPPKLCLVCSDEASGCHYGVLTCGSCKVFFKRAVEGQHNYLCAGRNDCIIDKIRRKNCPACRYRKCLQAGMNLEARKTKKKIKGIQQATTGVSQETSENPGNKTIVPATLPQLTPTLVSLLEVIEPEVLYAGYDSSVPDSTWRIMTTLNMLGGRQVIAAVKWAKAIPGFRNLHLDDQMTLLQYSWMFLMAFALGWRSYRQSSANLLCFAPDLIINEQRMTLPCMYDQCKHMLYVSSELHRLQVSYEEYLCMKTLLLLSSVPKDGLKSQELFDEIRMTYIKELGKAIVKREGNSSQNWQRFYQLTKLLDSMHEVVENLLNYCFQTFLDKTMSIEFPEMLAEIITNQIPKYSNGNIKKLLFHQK
Sequence of Bile acid receptor (Homo sapiens) (Q96RI1 whole entry, looked up): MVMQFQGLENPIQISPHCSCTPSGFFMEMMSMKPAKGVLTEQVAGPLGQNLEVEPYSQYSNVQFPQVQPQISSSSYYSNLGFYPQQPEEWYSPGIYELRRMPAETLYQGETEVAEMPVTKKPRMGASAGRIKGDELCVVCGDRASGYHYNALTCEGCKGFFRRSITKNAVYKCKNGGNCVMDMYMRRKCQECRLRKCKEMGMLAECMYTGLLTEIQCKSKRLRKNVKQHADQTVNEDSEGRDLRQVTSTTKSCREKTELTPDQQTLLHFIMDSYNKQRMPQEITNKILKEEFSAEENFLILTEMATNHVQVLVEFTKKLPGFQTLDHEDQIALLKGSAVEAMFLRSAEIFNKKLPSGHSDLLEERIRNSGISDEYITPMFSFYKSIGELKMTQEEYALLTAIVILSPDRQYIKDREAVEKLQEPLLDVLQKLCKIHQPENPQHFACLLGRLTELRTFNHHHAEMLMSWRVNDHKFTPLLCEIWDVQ
Sequence of Peroxisome proliferator-activated receptor delta (Homo sapiens) (Q03181 whole entry, looked up): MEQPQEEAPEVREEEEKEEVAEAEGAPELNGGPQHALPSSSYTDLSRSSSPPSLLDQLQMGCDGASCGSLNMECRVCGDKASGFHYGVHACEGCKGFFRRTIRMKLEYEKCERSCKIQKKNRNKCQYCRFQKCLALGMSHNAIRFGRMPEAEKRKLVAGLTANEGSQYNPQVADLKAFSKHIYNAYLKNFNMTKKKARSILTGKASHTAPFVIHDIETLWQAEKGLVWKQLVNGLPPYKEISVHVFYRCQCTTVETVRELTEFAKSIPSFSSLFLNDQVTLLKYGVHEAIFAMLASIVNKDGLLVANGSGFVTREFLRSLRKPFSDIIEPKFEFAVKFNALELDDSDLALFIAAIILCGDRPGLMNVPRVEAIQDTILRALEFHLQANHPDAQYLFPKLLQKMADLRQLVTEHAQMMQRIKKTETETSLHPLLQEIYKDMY

O=[N+]([O-])c1ccc2c3c(cccc13)CC2
inactive: outcome [1] | Potency [2] | Potency [3] | Potency [4] | Potency [5] | Potency [6] | outcome [7] | activation [8] -4.28% and -4.51% | outcome [9] | outcome [10] | outcome [12] | Potency [13] | activation [14] -1.76% and -1.52%
24.6%: max response [11]
active: Potency [15] 37.6 µM

Oc1cccc(Cl)c1
inactive: Potency [2] | Potency [3] | Potency [4] | Potency [5] | Potency [6] | activation [8] -11.4% | outcome [9] | Potency [13] | activity change % (negative = inhibition) [16] 0.91% | activation [17] 0.857% | activation [14] -0.548% | Potency [15] | Potency [18]

Nc1cc(Cl)cc(C(=O)O)c1Cl
inactive: outcome [1] | Potency [2] | Potency [3] | Potency [5] | outcome [10] | Potency [13] | activity change % (negative = inhibition) [16] -1.41% | activation [17] -3.99% and 3.61% | Potency [15] | Potency [18]
-17.7% and 9.43%: max response [11]

Nc1ccccc1-c1ccccc1
active: Potency [20] 42.2 µM
inactive: outcome [19] | Potency [2] | Potency [3] | Potency [4] | Potency [5] | Potency [6] | activation [8] -2.58% | outcome [9] | outcome [10] | activation [17] -6.93% | activation [14] -2.55%

FC(Cl)(Cl)Cl
inactive: outcome [19] | Potency [3] | outcome [7] | activation [8] 0.534% | outcome [9] | Potency [13] | Potency [20] | activation [17] -3.53% | Potency [15] | Potency [18]

Nc1ccc([N+](=O)[O-])cc1[N+](=O)[O-]
inactive: outcome [19] | Potency [3] | Potency [4] | Potency [5] | Potency [6] | outcome [9] | outcome [10] | Potency [13] | activity change % (negative = inhibition) [16] 0.221% | activation [14] -1.37%
active: Potency [15] 18.8 µM | Potency [18] 33.5 µM

O=C(Cc1ccccc1)OCc1ccccc1
inactive: outcome [19] | outcome [1] | Potency [2] | Potency [4] | Potency [5] | Potency [6] | outcome [7] | activation [8] 0.186% | outcome [10] | outcome [12] | activity change % (negative = inhibition) [16] 0.158% | Potency [15] | Potency [18]
18.5%: max response [11]

CCCCCC[N+](=O)[O-]
inactive: outcome [19] | outcome [1] | Potency [2] | Potency [3] | Potency [4] | Potency [5] | outcome [7] | outcome [9] | outcome [10] | activity change % (negative = inhibition) [16] -9.74% | activation [17] -5.04% | activation [14] 1.69% | Potency [15] | Potency [18]

C=C(Cl)CSC(=S)N(CC)CC
inactive: outcome [19] | outcome [1] | Potency [3] | outcome [7] | outcome [10] | outcome [12] | Potency [13] | activity change % (negative = inhibition) [16] 0.68% | activation [17] -1.91% | activation [14] -0.634% | Potency [15] | Potency [18]
-17.2%: max response [11]

[N-]=[N+]=[N-]
inactive: outcome [1] | Potency [5] | Potency [6] | activation [8] -7.88% | activity change % (negative = inhibition) [16] 7.76% | Potency [20] | activation [17] -1.87% | activation [14] 0.007% | Potency [18]

Nc1ccc(Cl)c(Cl)c1
inactive: Potency [2] | Potency [3] | Potency [4] | Potency [5] | outcome [12] | activity change % (negative = inhibition) [16] 2.33% | activation [17] 0.678% | activation [14] 0.145% | Potency [15] | Potency [18]
-10.6%: max response [11]

CC(C)CON=O
-5.59%: max response [11]
inactive: outcome [1] | Potency [2] | Potency [4] | Potency [5] | Potency [6] | activation [8] 2.25% | outcome [9] | outcome [10] | Potency [18]
